Measured values as given in PubChem BioAssay (NCATS).
Several values for one entry are separate records, joined by “and”; a condition that tells them apart may be missing. Equal entries are not always repeated. Records with an inconclusive call do not appear. Activity calls are given as the source filed them. Calls follow the shape of the dose curve; as a rule, active = well fitted curve in the direction sought with a large enough effect; inconclusive = small, poorly fitted or top-dose-only effect, or another doubt; inactive = no such curve, though single readings can be large; an effect the other way counts as inactive or inconclusive.

Assay: Viability qHTS for spleen associated tyrosine kinase inhibitor (SYKi) drug resistant MV4-11 cells (AID 1963824); also: nearly all actives have a fitted effect of over 35% in size
Settings: SYKi-resistant MV4-11 viability, CellTiter-Glo, 72 h; series mostly up to 45 µM; viability, % of control: at the top concentration
Procedure, shortened: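 SYK-inhibitor-resistant MV4-11 AML cells were seeded at 500 per well onto compound and cultured 72 hours (37 °C, 5% CO2). CellTiter-Glo was then added, and after 10 min at room temperature, luminescence gave viability.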
Potency is read from the fitted curve at half-maximal effect.

| Compound | Potency | viability, % of control |
| --- | --- | --- |
| N#Cc1cc2cc(CN3CCC(Nc4ncnc5sc(CC(F)(F)F)cc45)CC3)c(O)cc2n1Cc1cn[nH]c1 | 1.32 µM (active) | – |
| CS(=O)(=O)N1CCC(NC(=O)c2[nH]ncc2NC(=O)c2c(Cl)cccc2Cl)CC1 | 0.291 µM (active) | – |
| Cc1cnc(NS(=O)(=O)c2ccc(N)cc2)nc1 | – | 106% (inactive) |
| CN(C)C(N)=NC(=N)N | – | 82.3% (inactive) |

Assay: Cellular viability qHTS for adrenocortical cancer (ACC) cell line SW-13 (AID 1963989); also: nearly all actives have a fitted effect of over 65% in size;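 as to activity (max response): cells grown in serum-free medium with ITS supplement; % is scaled to controls: 0 for no effect and ±100 for the full control effect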
Settings: SW-13 ACC cells viability, CellTiter-Glo, 48 h; activity (max response): active compounds read low
Procedure, shortened: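 IC50 and maximal-response values come from four-parameter logistic fits of titration data. SW-13 cells in serum-free medium received compounds (up to 46 uM final) for 48 h before CellTiter-Glo luminescence.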

| Compound | Potency | activity (max response) |
| --- | --- | --- |
| CCOC(=O)CCNc1cc(N2CCc3ccccc3CC2)nc(-c2ccccn2)n1 | 1.26 µM (active) | – |
| COc1cc2c(cc1OC)C(=O)CC2 | – | 12.7% (inactive) |
| C[C@@H](Oc1cc(C(=O)Nc2ccc(C(=O)N3CCN(C)CC3)cc2)nnc1N)c1c(Cl)ccc(F)c1Cl | 17.8 µM (active) | – |
| O=C(NCCc1c[nH]c2ccccc12)c1cccnc1 | – | -4.89% (inactive) |
| CCCOc1ccn2c(C(C)=O)cc(-c3ccccc3S(C)(=O)=O)c2c1 | – | 0.517% (inactive) |
| Cc1c(C)c2c(c(C)c1OC(=O)CCC(=O)OCCO)CC[C@@](C)(CCC[C@H](C)CCC[C@H](C)CCCC(C)C)O2 | 18.4 µM (active) | – |
| CC(=O)CC(c1ccc([N+](=O)[O-])cc1)c1c(O)c2ccccc2oc1=O (stereo not given) | – | -8% (inactive) |
| CC(/C=C/C(=O)NO)=C\[C@@H](C)C(=O)c1ccc(N(C)C)cc1 | 6.31 µM (active) | – |
| NC(=O)c1ncn([C@@H]2O[C@H](CO)[C@@H](O)[C@H]2O)c1O | – | 14.2% (inactive) and 14.7% (inactive) and 8.98% (inactive) |
| CCCCOC(=O)CC(CC(=O)OCCCC)(OC(C)=O)C(=O)OCCCC | – | 12.7% (inactive) |
| Cc1[nH]c(/C=C2\C(=O)Nc3ccc(S(=O)(=O)N(C)c4cccc(Cl)c4)cc32)c(C)c1C(=O)N1CCN(C)CC1 | 17.8 µM (active) | – |
| Nc1c2ccccc2nc2ccccc12 | 7.31 µM (active) | – |
| Cc1cc(I)ccc1Nc1c(C(=O)NOCC2CC2)cc(F)c(F)c1F | 3.16 µM (active) | – |
| CN(C)CCOc1ccc(-c2nc(-c3ccc4c(c3)CC/C4=N\O)c(-c3ccncc3)[nH]2)cc1 | 31.6 µM (active) | – |
| CC(C)(C)CC(C)(C)c1ccc(O)c(-n2nc3ccccc3n2)c1 | – | 4.68% (inactive) |
| C[C@H]1[C@H](C)CC[C@]2(C(=O)O)CC[C@]3(C)C(=CC[C@@H]4[C@@]5(C)CC[C@H](O)C(C)(C)[C@@H]5CC[C@]43C)[C@H]12 | – | -4.55% (inactive) |

| Compound | Potency | activity (max response) |
| --- | --- | --- |
| O=C(/C=C/c1ccc(/C=C/C(=O)Nc2ccc(C3=NCCN3)cc2)cc1)Nc1ccc(C2=NCCN2)cc1 | – | -13% (inactive) |
| CC(C)Cc1ccc([C@@H](C)C(=O)NS(C)(=O)=O)cc1 | – | 5.6% (inactive) |
| Cn1cc(-c2cc(Oc3cc(F)c(NC(=O)C4(C(=O)Nc5ccccc5)CC4)cc3F)ccn2)cn1 | 25.1 µM (active) | – |
| CCN(c1cc(C#CCN2CCOCC2)cc(C(=O)NCc2c(C)cc(C)[nH]c2=O)c1C)C1CCC(N(C)CCOC)CC1 (stereo not given) | – | 7.49% (inactive) |
| C=CC(=O)Nc1cccc(Oc2nc(Nc3ccc(N4CCN(C)CC4)cc3)nc3ccsc23)c1 | 3.16 µM (active) | – |
| CNCCn1c(=O)c2cc(OC)c(OC)cc2c2cnc3cc4c(cc3c21)OCO4 | 0.0422 µM (active) | – |
| COc1cc([C@@H]2c3cc4c(cc3[C@@H](O[C@@H]3O[C@@H]5CO[C@@H](c6cccs6)O[C@H]5[C@H](O)[C@H]3O)[C@H]3COC(=O)[C@H]23)OCO4)cc(OC)c1O | 2.51 µM (active) | – |
| Cc1c(NC(=O)c2cc(C(N)=O)nc3cc(F)ccc23)c(C(F)(F)F)nn1Cc1ccc(C(C)(C)C)cc1 | – | 8.86% (inactive) |
| C[C@]12CCC(=O)C=C1CC[C@@H]1[C@@H]2[C@@H](O)C[C@@]2(C)[C@H]1CC[C@]2(O)C(=O)COC(=O)CCC(=O)O | – | 3.9% (inactive) |
| Cc1cnc(NC(=O)c2cc(Oc3cnc(C(=O)N(C)C)nc3)c3cc(C)oc3c2)cn1 | – | -13.9% (inactive) |
| CN1CCN(C(=O)c2ccc(-c3ccc4c(C=O)c(O)ccc4c3)s2)CC1 | – | 9.42% (inactive) |
| C=C1C[C@@]2(O)O[C@@]3(C[C@H]2C(C)C)[C@@H](C)CC[C@@H]13 | – | 6.19% (inactive) |
| CC(C)(C)C1CCC(CC2=C(O)c3ccccc3C(=O)C2=O)CC1 (stereo not given) | – | 12.3% (inactive) |
| CN1C(CCl)Nc2cc(Cl)c(S(N)(=O)=O)cc2S1(=O)=O (stereo not given) | – | -4.04% (inactive) |
| CCCCOC(=O)NS(=O)(=O)c1sc(CC(C)C)cc1-c1ccc(Cn2ccnc2)cc1 | 28.2 µM (active) | – |
